# Values without a mark were called inactive.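 Rule for the calls: active = MAPPIT score above the 99th percentile of random reference set scores in the same batch; inactive = at or below it.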
# B1: stas (protein)
# chain: MSYCSGVAISADEGITMRNGRAKALQEHSPDQVATPLLPQVPPQEQQDLNPQQQQQQQQQQQATPQKQAMSADEKKATKKSLVIVAGIFVASLVTMCYVYAIFPELNASEKQHLKIPRDIQDAKMLAKVLDRYKDMYYFEVMFGVVVAYVFLQTFAIPGSLFLSILLGFLYKFPIALFLICFCSALGATLCYTLSNLVGRRLIRHFWPKKTSEWSKHVEEYRDSLFNYMLFLRMTPILPNWFINLASPVIGVPLHIFALGTFCGVAPPSVIAIQAGKTLQKMTSSSEAFSWTSMGILMACACASLLPGLLKNKFKHKKEA
# B2: Mst57Da (protein)
# chain: MKFLALFVTLLVVLALVSAQKSQNTNHNVIVIGAKKPGAAPAAAAAAAPAAPPAAAPAAAPAAPEAGLADAPAES
# B3: ATPsynCF6 (protein)
# chain: MLSQSLLSGMRVLRTEARRNFGIVAPALNKASDPIQQLFLDKVREYKQKSAGGKLVDSNPDIERELKTELDRVAKQFGSDGKTDMLKFPEFQFPDVKVDPITQAPQ
# B4: Arp6 (protein)
# chain: MANAVVVLDNGAHTAKVGLANQDEPHVVPNCIMKAKSERRRAFVGNQIDECRDTSALYYILAFQRGYLLNWHTQKTVWDYIFSKDGIGCSLENRNIVITEPQMNFQSIQEATLEILFEEYKVDGVYKTTAADLAAFNYVADSEERTTMESLNCIIIDVGYSFTHVVPFVLGRRVLQGIRRIDMGGKALTNQLKELISYRHLNVMDESHVVNQIKEDVCFVAEDFKQAMQVHYSEEKRREVTVDYVLPDFTTVKRGYVRVPGKPREDEEQQQMVSLCNERFTVPELLFNPSDIGVQQVGIPEAVADCLKACPWEAHRELLLNILIVGGSAQFPGFLPRLKRDLRALVPDDLEVSLICPEDPVRYAWYGGKEVATSPNFEEFVYTQDDYEEYGFQGINQR
# B5: Crk (protein)
# chain: MDTFDVSDRNSWYFGPMSRQDATEVLMNERERGVFLVRDSNSIAGDYVLCVREDTKVSNYIINKVQQQDQIVYRIGDQSFDNLPKLLTFYTLHYLDTTPLKRPACRRVEKVIGKFDFVGSDQDDLPFQRGEVLTIVRKDEDQWWTARNSSGKIGQIPVPYIQQYDDYMDEDAIDKNEPSISGSSNVFESTLKRTDLNRKLPAYARVKQSRVPNAYDKTALKLEIGDIIKVTKTNINGQWEGELNGKNGHFPFTHVEFVDDCDLSKNSTEIC
# B6: ATPsynF (protein)
# chain: MAFGDYPAEYNPKVHGPYDPARFYGKADVPFGQVKLGEIGAWLGRRNKTPNAVAGAVSRAWWRWQHKYVFPKRAGIAPFFQLTVASMTFFYLINYTKLKHHRNYKYH
# B7: CycA (protein)
# chain: MASFQIHQDMSNKENPGIKIPAGVKNTKQPLAVIGGKAEKNALAPRANFAVLNGNNNVPRPAGKVQVFRDVRNLNVDENVEYGAKKSNVVPVVEQFKTFSVYEDNNDTQVAPSGKSLASLVDKENHDVKFGAGQKELVDYDLDSTPMSVTDVQSPMSVDRSILGVIQSSDISVGTETGVSPTGRVKELPPRNDRQRFLEVVQYQMDILEYFRESEKKHRPKPLYMRRQKDISHNMRSILIDWLVEVSEEYKLDTETLYLSVFYLDRFLSQMAVVRSKLQLVGTAAMYIAAKYEEIYPPEVGEFVFLTDDSYTKAQVLRMEQVILKILSFDLCTPTAYVFINTYAVLCDMPEKLKYMTLYISELSLMEGETYLQYLPSLMSSASVALARHILGMEMWTPRLEEITTYKLEDLKTVVLHLCHTHKTAKELNTQAMREKYNRDTYKKVAMMESVEMSKDDFDQLCEAYNCKQKEDEHQQPDINTKSNVNLFYKF
# B8: spir (protein)
# chain: MTEHQAEEQADTPPTKVKATPTPTPSGKFKDAKEDAFLSTSPDSANGDAQHKLPADQLAMSSSAHPQQAGQARPLILQAFHRCSSPEQCVTLHDILDSFKAPLSEDQAWALIHQFAGLYHQVAVQAHTCAADYEAALPTGFELHFHRDGSVHFSGPDQLTPKEQLQQEQIPLPPQHDVIVDQPDHSASSSGDSSVINRAFDNSNHHHHHQHHHPPLVVSHRKIISELAEIVYTALDYNLPEDEECQVSQELENLFNFMTADETDDDCIDEGIDEGDKRWDDESEEERNDTKELEHIIETCRNHIKTTLPENHYRAVCRALVTETIELRVFLQQVLNNEAGAEKLIKASESSATTQQELAKLGFNDWARFWVQVIDELRRGVRLKKSNHERTPIEYELTPYEILMGDIRAKKYQLRKVMVNGDIPPRVKKDAHAMILEFIRSRPPLKKASDRQLGPPRMCEPSPREQLMESIRKGKELKQITPPEAPTLRERVLPSANSTLSRSRQRLIKVDFSKFQDDDLFYDENSISSSHSTAATHQHHPHFAEMHRCSQPKMPPYPFGGYMVPSQARQDCRETASLMRPRRTMEPAKQVPPPEEPSFTKDEYHKFYDTALESYDLATQCESRRASLRRHTIVGCQSNLDETHSMPPTRPESRQSDDVSKETPKRSPAEQTHPSDEGSSTSSLGPWNKSFMDKQTWMERGDDRLSVTLAEIVHIRSVMTKAELEGLPMDVRVKEDVEKRRVCFLCLRTRFSFFGPWGIQCKLCQRTVCAKCYTKMRIPSEHFRNVPLVLISPSLLSSPASSSTPSPSHHAQQAHSSSTGNIMDDQFPKSLIERLLRSESDRKTRSTVGSAPSSPKHQRSNMSTPGISVGPGASSSSAAATGQAVEALHDQATMSSSYSAAMRPSGVHQQQKQHYNNAMSRSMEGPRSLPVHSPAYRPLSNNSTLERKSRFSRGFNLFSSGSHLAQTQEQKENLRGEQVTVCNDCQGLVNEITSSVKQKRSSARNRTIQNLTLDLTPVWK
# Legend:
# Test in all cases: MAPPIT interaction score (arbitrary units); higher = stronger binary interaction signal, active = hit call of the paper
# [1] = target: ATPsynC; settings: MAPPIT configuration: N-C; pair source set: screen_3
# Protocol: (§1)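 MAPPIT in HEK293T cells: Drosophila bait and prey ORFs (from the FlyBi ORF collection) were co-transfected in quadruplicate, with two wells stimulated by erythropoietin. Interaction-dependent JAK-STAT activation was read out with a STAT-responsive firefly luciferase reporter. Positive calls use the 99th percentile of random reference set (RRS) scores within each batch […]. Batches Dvs01 and Dvs02 used the N-N configuration and Dvs04 the N-C configuration. Pairs come from FlyBi screens, CuraGen, DPiM, Finley Y2H, Lit-BM-16, Lit-BS-16 and RRS.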
# [2] = target: ATPsynCF6L; settings: MAPPIT configuration: N-C; pair source set: screen_3
# Protocol: as §1
# [3] = target: CG13643; settings: MAPPIT configuration: N-C; pair source set: screen_3
# Protocol: as §1
# [4] = target: Dpm3; settings: MAPPIT configuration: N-C; pair source set: screen_3
# Protocol: as §1
# [5] = target: NaPi-T; settings: MAPPIT configuration: N-C; pair source set: screen_4
# Protocol: as §1
# [6] = target: Pdk1; settings: MAPPIT configuration: N-N; pair source set: Curagen_high_conf
# Protocol: as §1
# [7] = target: ATPsynF; settings: MAPPIT configuration: N-N; pair source set: DPIM
# Protocol: as §1
# [8] = target: ATPsynG; settings: MAPPIT configuration: N-N; pair source set: Lit-BS-16
# Protocol: as §1
# [9] = target: sle; settings: MAPPIT configuration: N-N; pair source set: Lit-BS-16
# Protocol: as §1
# [10] = target: ATPsyndelta
# Protocol: as §1
# [11] = target: CG15572; settings: MAPPIT configuration: N-C; pair source set: screen_4
# Protocol: as §1
# [12] = target: CG42659; settings: MAPPIT configuration: N-C; pair source set: screen_3
# Protocol: as §1
# [13] = target: Polr3E; settings: MAPPIT configuration: N-C; pair source set: screen_4
# Protocol: as §1
# [14] = target: ATPsyngamma; settings: MAPPIT configuration: N-N; pair source set: DPIM
# Protocol: as §1
# [15] = target: Acp1; settings: pair source set: RRS
# Protocol: as §1
# 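Note: HEK293T cells with Epo stimulation, STAT-responsive firefly luciferase reporter, fold induction versus unstimulated cells divided by the larger fold induction of two negative controls lacking either bait or prey.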
binder,measurement,setting,value
B1,MAPPIT interaction score,[1],0.0375
B2,MAPPIT interaction score,[2],0.192
same,MAPPIT interaction score,[3],-0.565
same,MAPPIT interaction score,[4],0.043
same,MAPPIT interaction score,[5],1.02
same,MAPPIT interaction score,[6],-0.52
B3,MAPPIT interaction score,[7],-0.221
B4,MAPPIT interaction score,[8],0.0569
same,MAPPIT interaction score,[9],-0.421
B5,MAPPIT interaction score,"[10]; MAPPIT configuration: N-C, pair source set: screen_4",2.72
same,MAPPIT interaction score,[11],0.475
same,MAPPIT interaction score,[12],0.17
same,MAPPIT interaction score,[13],2.44
B6,MAPPIT interaction score,"[10]; MAPPIT configuration: N-N, pair source set: DPIM",0.173
B7,MAPPIT interaction score,[14],1.52
B8,MAPPIT interaction score,[15]; MAPPIT configuration: N-C,-0.762
same,MAPPIT interaction score,[15]; MAPPIT configuration: N-N,0.149

# Reference: the supplement of paper PMC10105736
